Here are results for ten compounds from the supplement of paper PMC6522484.

± gives the standard deviation of the averaged measurements.

The test system of test [1] is DLD1. The test is described as follows: cell viability (CellTiter-Glo) relative to plate median (fraction of plate median); higher = more viable cells. To be noted: 5 µM; treatment time 24 h; reporter: 7TFP. Put shortly: (§1)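 Library compounds were added at a final concentration of 5 µM for 24 h to colorectal cancer cells stably transduced with a lentiviral TCF/Wnt firefly luciferase reporter. Reported values are firefly luciferase or CellTiterGlo luminescence, normalised per well to the plate median. Each value averages two independent replicates.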
A general note: In ATP-based viability assays light output follows the ATP content of the culture.

Test [2] concerns HCT116. The test is described as above. The following applies: 5 µM; treatment time 24 h; reporter: TCF4/Wnt. Put shortly:
as §1

Test [3] relates to SW480. The test is described as above. The following applies: 5 µM; treatment time 24 h; reporter: 7TFP. The method, boiled down:
as §1

Test [4] has as its system DLD1. The experiment in a line: TCF/Wnt firefly luciferase reporter signal relative to plate median (fraction of plate median); higher = higher Wnt reporter signal. To be noted: 5 µM; treatment time 24 h; reporter: 7TFP. Put shortly: as §1
In general terms: In a reporter assay the amount or activity of a reporter protein is the signal.

The subject of test [5] is SW480. The description is as above. To be noted: 5 µM; treatment time 24 h; reporter: 7TFP. Put shortly: as §1

On to `CC(=O)c1cc2c(cc1O)OC(C)(C)C=C2`, for which the cell viability amounted to 1.09 ± 0.099 in test [1], 1 ± 0.011 in test [2] and 1.03 ± 0.014 in test [3]. Besides, the results for the “TCF/Wnt firefly luciferase reporter signal” value in test [4] and in test [5] were 0.99 ± 0.057 and 1.01 ± 0.023, respectively.
On the same counts, the results for `CC(=O)Oc1ccccc1C(=O)O` are 1.01 ± 0.035, 1.02 ± 0.031, 1.025 ± 0.0071, 1.05 ± 0.014 and 0.97 ± 0.14.
With `O=C(O)c1cc(O)c2c(c1)C(=O)c1cc(O)cc(O)c1C2=O`, the cell viability in test [1] is 0.873 ± 0.11; in test [2], 0.866 ± 0.057; in test [3] it was 0.991 ± 0.013. Further, the “TCF/Wnt firefly luciferase reporter signal” value in test [4] came out at 0.926 ± 0.22; in test [5], 1.12 ± 0.11.
The corresponding values for `Nc1nc2c(ncn2[C@H]2C[C@H](O)[C@@H](CO)O2)c(=O)[nH]1` [Desoxyguanosin] are 1 ± 0.013, 1.01 ± 0.11, 1.004 ± 0.0078, 0.989 ± 0.016 and 0.997 ± 0.018.
On the same counts, the results for `CC(NCCc1ccc(O)cc1)C(O)c1ccc(O)cc1` (stereo not given) are 0.914 ± 0.1, 0.929 ± 0.1, 0.933 ± 0.056, 0.981 ± 0.07 and 0.913 ± 0.027.
On the same counts, the results for `CN(C(=O)CN(CCO)CC(=O)N(C)C(C)(C)Cc1ccccc1)C(C)(C)Cc1ccccc1` are 1.01 ± 0.022, 1.04 ± 0.11, 1.11, 1.15 ± 0.05 and 1.025 ± 0.0071.
As to `Cc1cc(O)c(C)c(O)c1C(=O)O`, the cell viability in test [1] came out at 1 ± 0.05; in test [2], 0.927 ± 0.0085; in test [3] it was 0.996 ± 0.021. Also, the “TCF/Wnt firefly luciferase reporter signal” value came out at 0.792 ± 0.36 in test [4] and 0.949 ± 0.23 in test [5].
In the case of `O=c1c(O)c(-c2ccccc2)oc2ccccc12`, the cell viability in test [1] amounted to 0.992 ± 0.026; in test [2] it was 0.961 ± 0.069; in test [3] it was 1 ± 0.027. Moreover, the “TCF/Wnt firefly luciferase reporter signal” value amounted to 1.1 ± 0.16 in test [4] and 0.977 ± 0.1 in test [5].
In the case of `Cc1ccc(C)c(OCCCC(C)(C)C(=O)O)c1`, the cell viability in test [1] was determined as 0.985 ± 0.092; in test [2], 0.986 ± 0.034; in test [3] it was 1.01 ± 0.015. Besides, the “TCF/Wnt firefly luciferase reporter signal” value is 1.015 ± 0.0071 in test [4] and 1.06 ± 0.05 in test [5].
As for `O=C(O)c1cn(C2CC2)c2cc(N3CCNCC3)c(F)cc2c1=O`, the cell viability was found to be 0.964 ± 0.037 in test [1], 0.988 ± 0.015 in test [2] and 1.03 ± 0.021 in test [3]. Moreover, the results for the “TCF/Wnt firefly luciferase reporter signal” value in test [4] and in test [5] were 1.05 ± 0.078 and 1.07 ± 0.014, respectively.
